35 molecules from PubChem BioAssay can be followed below.

Assay [1] can be described thus: HIF-2a driven luciferase blockers, single dose – luminescence, 786-0 RCC cells, confirmation (AID 651580;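 active means mean inhibition across four replicates of at least 40 percent at the single tested concentration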). To be noted: HIF-2a luciferase reporter luminescence, overnight, at 18.8 µM, stronger effect = higher value. A general note: Reporter assays use an easily measured gene product as a stand-in for the process of interest.
Assay [2] can be described thus: HIF-1a luciferase reporter signal reduction – MiaPaCa-2 cells, single concentration, counter-screen for HIF-2a inhibitor project, confirmation (AID 651589;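 active means mean inhibition of the reporter signal across four replicates at the single tested dose of 50% or more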). The note with it: MiaPaCa-2 HIF-1a luciferase reporter, desferoxamine, overnight; at 18.8 µM; stronger effect = higher value.
The nature of assay [3]: NFkB reporter suppression in cystic fibrosis bronchial cells – cell-based, uHTS hits, panel, cytotoxicity readout, dose response (AID 624344). To be noted: CF bronchial epithelial cells, PAF-induced NFkB reporter inhibition, with PAF, run 1; at 79 µM (top of the series).
Experiment in assay [4]: as above
The note with it: CF bronchial epithelial cells, PAF-induced NFkB reporter inhibition, with PAF, run 2; at 79 µM (top of the series).

Assay [5] addresses Tumor necrosis factor receptor superfamily member 10B (Homo sapiens) (UniProt O14763). In words: viability loss of caspase-8 NB7 cells with TRAIL – with/without TRAIL, luminescence panel, confirmation (AID 651596). To be noted: NB7 neuroblastoma + caspase-8, TRAIL sensitization, NB7 Caspase-8, with TRAIL, mean of runs, at 10 µM, stronger effect = higher value.
Experiment in assay [6]: as above
The note with it: NB7 neuroblastoma + caspase-8, without TRAIL, NB7 Caspase-8, without TRAIL, mean of runs, at 10 µM.

Some of the results follow. Activity calls are given as the source filed them. Unless noted, no stated cut-off is given here; in the data, active means activity above about 50%; inactive means the rest.

Sequence of Tumor necrosis factor receptor superfamily member 10B (Homo sapiens) (O14763 whole entry, looked up): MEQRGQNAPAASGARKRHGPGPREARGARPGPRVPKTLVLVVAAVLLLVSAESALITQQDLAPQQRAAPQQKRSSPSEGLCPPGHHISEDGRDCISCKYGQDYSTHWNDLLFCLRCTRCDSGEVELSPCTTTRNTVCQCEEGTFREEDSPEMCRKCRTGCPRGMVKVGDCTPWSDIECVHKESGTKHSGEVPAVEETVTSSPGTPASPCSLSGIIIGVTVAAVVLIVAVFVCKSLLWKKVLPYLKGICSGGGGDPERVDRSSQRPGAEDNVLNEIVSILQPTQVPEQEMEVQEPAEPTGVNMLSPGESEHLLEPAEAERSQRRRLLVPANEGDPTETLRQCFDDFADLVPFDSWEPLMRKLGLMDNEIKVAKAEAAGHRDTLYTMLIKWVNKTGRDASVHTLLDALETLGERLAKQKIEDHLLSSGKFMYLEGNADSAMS

What is called inhibition is the drop in the measured response relative to a control, in per cent. Turning to `CCC(C)(O)C(=O)OC1C(=O)OC2CC3C(C)=CC(=O)C(O)C3(C)C3C4(O)OCC23C1C(C)C4O` (centres undefined), the values for the inhibition in assay [1] and in assay [2] were 55.2% (active) and 101% (active), respectively.

`COc1cc(C2c3cc4c(c(O)c3CC3COC(=O)C32)OCO4)cc(OC)c1OC` (centres undefined): the inhibition in assay [3] turned out to be 110%; in assay [4] it was 85%.

As for `COc1ccc(-n2nnnc2C(c2cccs2)N2CCC(n3c(=O)[nH]c4ccccc43)CC2)cc1` (centres undefined), the inhibition in assay [3] and in assay [4] was 102% in each case.

Take `COc1ccc(C[C@H]2NC[C@H](O)[C@H]2OC(C)=O)cc1`: the inhibition was found to be 114% in assay [3] and 106% in assay [4].

On to `CCOC(=O)[C@]12Cc3cc(Cl)ccc3[C@H]1N(C(C)C)C(=O)c1ccccc12`, for which the activity worked out at 79.3% in assay [5] and 85.9% in assay [6].

With `COc1ccc(-n2nnnc2C(CCSC)N2CCC(n3c(=O)[nH]c4ccccc43)CC2)cc1` (centres undefined), the inhibition in assay [3] was found to be 97.9%; in assay [4], 108%.

Take `COc1ccc(-[n+]2c(-c3ccccc3)cc(-c3ccc(C)cc3)cc2-c2ccccc2)cc1`: the activity in assay [5] was determined as 74.3%; in assay [6] it was 64.8%.

In the case of `C=C1C(=O)OC2CC3(C)OC3CCC(C)=CC(OC(C)=O)C12` (centres undefined), the results for the inhibition in assay [3] and in assay [4] were 93.9% and 99.9%, respectively.

`COc1ccc(-n2nnnc2C(CCc2ccccc2)N2CCC(n3c(=O)[nH]c4ccccc43)CC2)cc1` (centres undefined): the inhibition turned out to be 103% in assay [3] and 101% in assay [4]. The values for the activity in assay [5] and in assay [6] were 91.1% and 88.8%, respectively.

Turning to `C=C1C(C)C2C(Cc3ccccc3)NC(=O)C23OC(=O)/C=C/C(O)CCCC(C)C/C=C/C3C1O` (centres undefined), the inhibition in assay [3] was 104%; in assay [4] it was 103%.

As to `CCOC(=O)C(=CNc1ccc(C(O)(C(=O)OCC)C(F)(F)F)cc1C)C(=O)OCC` (centres undefined), the activity in assay [5] is -5.97%; in assay [6] it was 6.08%.

On to `CC1CCOC(=O)C=CC=CC(=O)OC2CC3OC4C5OC5(C)C(O)CC4(COC(=O)C1O)C2(C)C31CO1` (centres undefined), for which the activity in assay [5] was 93.7%; in assay [6] it was 97.2%.

In the case of `COc1ccc(Oc2cc(NC(=O)c3nn(C)cc3[N+](=O)[O-])cc([N+](=O)[O-])c2)cc1`, the values for the inhibition in assay [3] and in assay [4] were 113% and 101%, respectively. Moreover, the activity in assay [5] is 94.2%; in assay [6], 97.4%.

As to `CN(C)C(=O)O/N=C(\N)COc1ccc(C(C)(C)C)cc1`, the activity was found to be 96.8% in assay [5] and 98.2% in assay [6].

On to `NC(=O)c1cn(C2OC(CO)C(O)C2O)c2ncnc(N)c12` (centres undefined), for which the activity in assay [5] is 56.3%; in assay [6] it was 81.3%.

With `Clc1ccc(C[n+]2c(-c3ccccc3)cc(-c3ccccc3)cc2-c2ccccc2)cc1`, the activity in assay [5] was determined as 79.1%; in assay [6], 65.9%.

Consider `CC12CCC3C(CCC4(O)CC(O)CCC34C=NO)C1(O)CCC2C1=COC(=O)C1` (centres undefined), for which the activity in assay [5] was found to be 91%; in assay [6], 92.7%.

With `CCOC(=O)[C@]12Cc3cc(Cl)ccc3[C@H]1N(Cc1ccccc1)C(=O)c1cc(OC)ccc12`, the activity in assay [5] was found to be 91.9%; in assay [6] it was 97.9%.

With `CCOC(=O)[C@]12Cc3cc(C)ccc3[C@H]1N(C(C)C)C(=O)c1ccccc12`, the values for the activity in assay [5] and in assay [6] were 44.4% and 63.6%, respectively.

Regarding `ClCCN(CCCl)c1ccc(-n2cnc3c(Cl)ncnc32)cc1`, the figures for the activity in assay [5] and in assay [6] were 96.3% and 98.2%, respectively.

In the case of `NC(=S)c1cn(C2OC(CO)C(O)C2O)c2ncnc(N)c12` (centres undefined), the activity came to 59.4% in assay [5] and 91.2% in assay [6].

Regarding `O=c1[nH]c2ccccc2n1C1CCN(C(CCc2ccccc2)c2nnnn2Cc2ccccc2)CC1` (centres undefined), the activity stood at 95.3% in assay [5] and 92.7% in assay [6].

On to `C=CCn1c(O)c(C(CC)=NCc2cc(OC)cc(OC)c2)c(=O)[nH]c1=O`, for which the activity was found to be 46.4% in assay [5] and 37.5% in assay [6].

With `CCOC(=O)[C@]12Cc3cc(OC)ccc3[C@H]1N(C1CCCCC1)C(=O)c1ccccc12`, the activity in assay [5] was 91.9%; in assay [6], 94.1%.

On to `Nc1ncnc2c1ccn2[C@@H]1O[C@H](CO)[C@@H](O)[C@H]1O`, for which the activity in assay [5] turned out to be 97.7%; in assay [6], 97.9%.

As for `C=CCn1c(O)c(C(C)=NCc2cc(OC)cc(OC)c2)c(=O)[nH]c1=O`, the activity turned out to be 79.5% in assay [5] and 84.8% in assay [6].

With `Cc1cccc(C)c1-n1nnnc1C(CCc1ccccc1)N1CCC(n2c(=O)[nH]c3ccccc32)CC1` (centres undefined), the activity in assay [5] amounted to 90.2%; in assay [6] it was 82%.

For the molecule `CC12CCC3C(CCC4(O)CC(O)CCC34C=O)C1(O)CCC2C1=CC(=O)OC1` (centres undefined), the values for the activity in assay [5] and in assay [6] were 82.5% and 85.2%, respectively.

For the molecule `CNC(=O)Oc1cccc(-c2cn3cc(Cl)ccc3n2)c1`, the activity in assay [5] was 86.8%; in assay [6], 83%.

As for `O=[N+]([O-])c1ccc(Cl)c([N+](=O)[O-])c1`, the activity in assay [5] was -3.27%; in assay [6] it was 54.8%.

Regarding `CCOC(=O)[C@]12Cc3cc(Cl)ccc3[C@H]1N(CC(=O)OC)C(=O)c1ccccc12`, the values for the activity in assay [5] and in assay [6] were 40.5% and 64%, respectively.

For the molecule `CC(=O)OCC12CC(OC(=O)CC(C)C)C(C)=CC1OC1C(O)C(OC(C)=O)C2(C)C12CO2` (centres undefined), the activity in assay [5] stood at 93%; in assay [6] it was 97.6%.

As for `CC1OC(OC2C=C3CCC4C(CCC5(C)C(c6ccc(=O)oc6)CCC45O)C3(C)CC2)C(O)C(OC2OC(CO)C(O)C(O)C2O)C1O` (centres undefined), the activity is 83.1% in assay [5] and 91.9% in assay [6].

Take `CCOC(=O)[C@]12Cc3cc(C)ccc3[C@H]1N(C1CCCCC1)C(=O)c1ccccc12`: the values for the activity in assay [5] and in assay [6] were 95.3% and 96.5%, respectively.

As for `CC(=O)OC1C(=O)OCC23CCC4(C)OC4C2OC2CC(OC(=O)C=CC=CC(=O)OCCC1C)C3(C)C21CO1` (centres undefined), the activity in assay [5] came out at 89.6%; in assay [6], 92.9%.
